The whole screen tested about 1,300 compounds, of which about 140 (11%) were called active. The rule behind the calls is not given here. The list is a sample of the results. Results with a measured potency or affinity are listed apart.
target: Prostaglandin E2 receptor EP2 subtype (Homo sapiens) (UniProt P43116); experiment: compounds shifting PGE2 potency at EP2 – cell-based, human EP2, PGE2 EC50 shift, dose response (AID 1421); conditions: EP2-expressing cells, PGE2 EC50 shift by compound; at 20 µM
Sequence (P43116 whole entry, looked up): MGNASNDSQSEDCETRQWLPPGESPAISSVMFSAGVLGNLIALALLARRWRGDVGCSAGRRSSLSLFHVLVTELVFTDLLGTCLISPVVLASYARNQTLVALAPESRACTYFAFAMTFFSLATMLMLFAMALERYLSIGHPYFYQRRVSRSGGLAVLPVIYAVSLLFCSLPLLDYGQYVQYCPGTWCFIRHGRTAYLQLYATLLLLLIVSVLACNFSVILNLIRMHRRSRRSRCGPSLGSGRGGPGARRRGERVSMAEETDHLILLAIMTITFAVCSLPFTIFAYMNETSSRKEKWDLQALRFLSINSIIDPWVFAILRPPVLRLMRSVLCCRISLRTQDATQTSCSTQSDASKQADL

PGE2 EC50 with compound, inactive:
c1ccc(-c2n[nH]nc2-c2ccccc2)cc1 0.21 nM
FC(F)(F)c1nnc(-c2ccccc2)nc1Sc1ccccc1 0.72 nM
CCN1C(=O)/C(=C2/C=CC=CN2C)SC1=S 0.94 nM
Nc1ccccc1CCCC(=O)O 0.94 nM
COc1cc2ccccc2cc1C(=O)NC(=S)Nc1cccc(C(=O)O)c1 6.94 nM
O=C(Nc1ccccc1Oc1ccccc1)c1ccccc1F 0.17 nM
CC1CCCCN1C(=O)/C(=C\c1ccccc1)c1ccccc1 (stereo not given) 0.44 nM
Cc1sc(NC(=O)CN2CCOCC2)c(C(=O)c2ccccc2)c1C 0.63 nM
CCc1ccccc1NC(=S)N(Cc1ccco1)C(C)c1cccs1 (stereo not given) 0.38 nM
CCOC(=O)C1=C(N)OC(C)=C(C#N)C1c1ccco1 (stereo not given) 0.56 nM
S=c1[nH]nc(C2CCCCC2)n1Cc1ccccc1 0.39 nM
C=CCc1cc(C=O)cc(OC)c1OCc1ccc(Cl)cc1 0.92 nM
CNC(=O)NC(=O)CSc1nc(-c2cccs2)c(C#N)c(=O)[nH]1 15.8 nM
CC(Cc1ccccc1)NC(=O)C1(c2ccccc2)CCOCC1 (stereo not given) 1.12 nM
CCOC(=O)c1cnc2c(c(C)nn2C)c1Oc1ccc(Cl)cc1 0.52 nM
C=CCn1c(=O)c(C(=O)NCCc2ccccc2)c(O)c2ccccc21 0.5 nM
CC(C)Cc1nc(SCc2cccnc2)c2c(=O)n(C)c(=O)n(C)c2n1 0.37 nM
Cc1ccc2nc(SCC(=O)NCc3ccco3)c(C)cc2c1 0.5 nM
COc1cc(OC)c2c(OC)c(-c3ccc4c(c3)OCO4)c(=O)oc2c1 0.39 nM
CCC1C/C(=C/c2ccco2)C(=O)/C(=C/c2ccco2)C1 (stereo not given) 0.69 nM
Cc1cc(C)c(S(=O)(=O)c2ccccc2)c(OC(=O)c2c(Cl)cc(Cl)cc2Cl)n1 0.38 nM
c1ccc(CCc2cccnc2)nc1 0.8 nM
Cc1noc(C)c1CSc1ncnc2sc3c(c12)CCCCC3 0.42 nM
Cc1noc(C)c1CSc1ncnc2sc3c(c12)CCC(C)C3 (stereo not given) 0.4 nM
CC(=O)O[C@H]1C[C@@H](OC(C)=O)C(C)(C)C2C[C@@H](OC(C)=O)[C@]3(C)C([C@H](OC(C)=O)C[C@@]4(C)[C@H](c5ccoc5)OC(=O)[C@H]5O[C@]543)[C@]21C (stereo not given in full) 0.32 nM
Cc1ccc(C)n1-n1cnc2scc(-c3cccs3)c2c1=O 0.29 nM
COC(=O)c1sccc1NC(=O)c1cc2c(s1)CCCC2 0.5 nM
COc1ccc(Cc2n[nH]c(=S)n2Cc2ccccc2)cc1Cl 0.57 nM
CCOC(=O)c1c(NC(=O)Cc2cccs2)sc(C)c1C 0.53 nM
CCOC(=O)Nc1sc2c(c1C(=O)OCC)CCC2 0.57 nM
CCOC(=O)c1c(NC(=O)c2cccs2)sc2c1CCN(C(=O)OCC)C2 0.43 nM
COC(=O)c1c(NC(=O)c2ccc(Br)s2)sc2c1CCC2 0.42 nM
COC(=O)c1c(NC(=O)Cc2cccs2)sc2c1CCCC2 0.49 nM
CCOC(=O)c1c(NC(=O)CN2CCN(C(=O)c3ccco3)CC2)sc2c1CCCC2 0.59 nM
CCOC(=O)c1c(/N=C/C2C(=O)CCCC2=O)sc2c1CCCC2 0.36 nM
CCOC(=O)c1c(NC(=O)c2ccc(Br)o2)sc(C)c1CC 0.27 nM
Cc1cccc(/N=C/c2c(O)ccc3oc4c(c23)CCCC4)n1 1.21 nM
C=CCSc1nc2ccsc2c(=O)n1-c1ccccc1 0.37 nM
Oc1ccc(/C=N/N2CCN(C3c4ccccc4-c4ccccc43)CC2)c(O)c1 0.25 nM
COc1cc(NC(=S)NC(=O)c2cc(C)cc(C)c2)ccc1NC(=O)c1cccs1 0.3 nM
O=S(=O)(c1cccs1)N1CN(Cc2cccs2)c2nc3ccccc3nc21 0.45 nM
CCOC(=O)c1c(NC(=O)CN(CC)CC)sc2c1CCN(C(=O)OCC)C2 0.29 nM
CCOC(=O)c1c(N)nn(C(=O)C(C)(C)C)c1-c1ccccc1 0.11 nM
Cc1cc(NC(=O)c2cc(-c3ccncc3)nc3c(C)cccc23)no1 0.92 nM
CCOC(=O)c1c(NC(=O)Cn2nnc3ccccc32)sc2c1CCC(C)C2 (stereo not given) 0.53 nM
CC(=O)Nc1sc2c(c1C(c1cccs1)N1CCOCC1)CCCC2 (stereo not given) 0.33 nM
CCOC(=O)c1c(NC(=O)c2ccc(N3C(=O)[C@@H]4[C@H](C3=O)[C@H]3C=C[C@@H]4C3)cc2)sc2c1CC(C)CC2 (stereo not given in full) 0.47 nM
COC(=O)c1c(NC(=S)NN2CCOCC2)sc2c1CCCC2 0.39 nM
COC(=O)c1c(NC(=O)c2ccccc2N(C)S(=O)(=O)c2ccccc2)sc2c1CCCC2 0.38 nM
CCOC(=O)c1c(NC(=O)COC(=O)Cn2c(C)nc3ccccc32)sc2c1CCCC2 0.55 nM
CCOC(=O)c1c(NC(=O)c2ccn(CC)n2)sc2c1CCCC2 0.33 nM
CCOc1ccccc1COC(=O)c1cccc(-n2cnnn2)c1 0.54 nM
C/C(Cl)=C/Cn1c(SC(C)C)nc2c1c(=O)[nH]c(=O)n2C 0.83 nM
NS(=O)(=O)c1ccc(NCc2cnc3ccccc3n2)cc1 1.13 nM
Cc1ccccc1/C=C/c1nc2ccccc2c(=O)n1CCc1ccccc1 0.19 nM
COc1cc(C2Oc3cc(C4Oc5cc(O)cc(O)c5C(=O)C4O)ccc3OC2CO)ccc1O (stereo not given) 1.94 nM
CCCCC(=O)Nc1sc2c(c1C(=O)OCC)CCC(C=O)=C2Cl 1.75 nM
CCOC(=O)c1c(-c2cccs2)csc1NC(=O)CN1CCOCC1 2.48 nM
CCCC/C(=N\NC(=O)c1ccc(Br)o1)c1ccccc1 0.6 nM
COc1cc2cc(Br)cc(Br)c2nc1C 1.2 nM
CCC1CCc2c(sc3ncnc(N4CCOCC4)c23)C1 (stereo not given) 0.42 nM
CCOC(=O)c1c(NC(=O)c2cccs2)sc2c1CCCC2 0.75 nM
Cc1sc(NC(=O)c2cccs2)c(C(=O)OC(C)C)c1C 0.27 nM
N#CCSc1nc2ccccc2c(=O)n1C1CCCCC1 0.68 nM
O=C(OCc1ccc(Cl)cc1)c1ccccc1C(=O)c1ccccc1 0.41 nM
O=C(c1ccccc1)N1N=C(c2ccccc2)CC1c1ccccc1O (stereo not given) 0.27 nM
COc1ccc(-c2nc(NC(C)=O)sc2-c2ccc(OC)cc2)cc1 0.57 nM
O=C(Nc1nc(-c2cccs2)c(-c2ccccc2)s1)c1ccco1 0.72 nM
CCCCCOC(=O)c1[nH]c2c(c1C)C(=O)C(C(=O)OC)C(C)C2 (stereo not given) 0.88 nM
Nc1cccc(OCc2nc(N)nc(N)c2-c2ccc(Cl)cc2)c1 0.92 nM
CCc1c(-c2n[nH]c(=S)n2Cc2ccccc2)csc1C 0.32 nM
C=CCOc1nc(-c2ccncc2)nc2ccccc12 0.27 nM
CCOC(=O)CN(C(=O)CSc1nnc(Cc2ccccc2)n1-c1ccc(C)cc1)c1ccccc1 0.47 nM
Cc1ccc(C)c(CN2C(=O)C(C)Oc3ccc(C)cc32)c1 (stereo not given) 0.3 nM
CCOc1nc(-c2ccccc2O)nc2ccccc12 0.32 nM
Oc1ccccc1-c1nc(N2CCCC2)c2ccccc2n1 0.3 nM
CCCC(=O)Nc1ccccc1Sc1ncnc2scc(-c3ccccc3)c12 0.74 nM
CCCCC(CC)CN1CN(CC(CC)CCCC)CC(C)(N)C1 (stereo not given) 0.75 nM
OCCCNc1nc(-c2ccc(Br)cc2)nnc1-c1ccc(Cl)cc1 1.43 nM
COc1ccc(-n2c(COc3cccc4ccccc34)nnc2SCC#N)cc1 0.49 nM
NCCc1c(-c2ccccc2)n(-c2ccccc2)c2ccccc12 0.41 nM
FC(F)(F)c1cccc(/C=N/NC(=S)NC2CCCCC2)c1 4.2 nM
O=C(CC(Sc1ccccc1)c1cccs1)c1ccco1 (stereo not given) 0.41 nM
CCn1c2ccccc2c2cc([N+](=O)[O-])ccc21 0.38 nM
CC(C)n1c2ccccc2c2nc3ccccc3nc21 0.41 nM
CCn1c2ccccc2c2nc3ccccc3nc21 0.63 nM
CCCSc1nc(N2CCOCC2)c2c(c1C#N)CCCC2 0.34 nM
Cc1ccc2cccc(NC(=O)c3ccc(Br)o3)c2n1 0.12 nM
Cc1cccc(-c2nc(=S)c3c(n2Cc2ccco2)CCCC3)c1 0.55 nM
CN(CC(=O)Nc1ccccc1Oc1ccccc1)Cc1ccccc1F 0.3 nM
COc1ccccc1CN(C)CC(=O)Nc1ccccc1-c1ccccc1 0.72 nM
CC(C)c1nc(SCc2c(F)cccc2Cl)c2c(=O)n(C)c(=O)n(C)c2n1 0.23 nM
CC1CN(c2nc3ccccc3cc2-c2ccccc2)CC(C)O1 (stereo not given) 0.31 nM
CCCCn1c(-c2csc(CCC)c2)n[nH]c1=S 0.43 nM
CCCc1cc(-c2n[nH]c(=S)n2Cc2ccccc2)cs1 0.76 nM
